Source: PubChem BioAssay
Rows were chosen to be rich in hits. Some 1.2% of all compounds tested hit in one or more screens of this group.
RGS4-Gao reg: human RGS4-Galphao interaction regulation; P09471; Multiplexed bead flow cytometry, RGS4-Galphao binding; actives lie on both sides; binding response (% of control), % at 10 µM; hit rate 0.33% among 220,000; in the data active = binding response below about 49% or above about 150%; inactive = in between;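 note: fluorescent Galphao activated with aluminum fluoride binding bead-coupled RGS4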
Target sequence (P09471 whole entry, looked up): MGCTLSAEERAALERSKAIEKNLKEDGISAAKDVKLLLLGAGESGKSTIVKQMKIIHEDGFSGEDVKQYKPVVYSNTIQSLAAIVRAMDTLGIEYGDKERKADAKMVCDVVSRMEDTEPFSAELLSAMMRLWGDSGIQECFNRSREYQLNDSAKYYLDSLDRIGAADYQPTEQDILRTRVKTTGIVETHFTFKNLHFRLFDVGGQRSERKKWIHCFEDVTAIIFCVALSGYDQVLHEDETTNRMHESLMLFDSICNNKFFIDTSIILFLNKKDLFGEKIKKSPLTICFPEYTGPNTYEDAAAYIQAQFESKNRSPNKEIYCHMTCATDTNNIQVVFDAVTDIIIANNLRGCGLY
RGS7-Gao: human RGS7-Galphao interaction regulation | binding response (% of control), % at 10 µM | Multiplexed bead flow cytometry, RGS7-Galphao binding; actives lie on both sides | hit rate 0.35% among 220,000 | AID 1439 | P09471; in the data active = binding response below about 49% or above about 150%; inconclusive = no clear call, values can overlap the other calls; inactive = in between;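 note: fluorescent Galphao held in activated GDP-AlF4 state binding bead-coupled RGS7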
Avidin fluor: avidin bead compound fluorescence profile | fluorescence (KMESF) at 10 µM | Avidin beads, compound fluorescence 488/530 nm, flow cytometry; active compounds read high | hit rate 0.38% among 220,000; in the data active = fluorescence above about 47
RGS16-Gao HTS: regulators of human RGS16-Galphao interaction | O15492+P09471 | bead-based flow cytometry RGS16-Galphao binding, fluorescence; actives lie on both sides | binding response (% of control), % at 10 µM | hit rate 0.38% among 220,000 | AID 1441; call rule not given here;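 note: Galphao activated by GDP with aluminum fluoride before binding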
GSH fluor: compound fluoresces at 488/530 nm on GSH beads; GSH beads flow cytometry, compound fluorescence 488/530 nm; active compounds read high; fluorescence (KMESF) at 10 µM; hit rate 0.25% among 190,000; AID 1776; in the data active = fluorescence above about 89;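 note: glutathione beads carrying GST-tagged Bcl family fusion proteins plus one bare bead set; values are compound well signal with DMSO vehicle wells as background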
RGS8-Gao: human RGS8-Galphao interaction regulation; multiplexed bead flow cytometry, RGS8-Galphao binding; actives lie on both sides; response (percent of control binding), % at 10 µM; hit rate 0.34% among 220,000; in the data active = response below about 60% or above about 140%; inactive = in between;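 note: Galphao activated as the GDP aluminium fluoride complex binding bead-coupled RGS8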
Numbers without * were called inactive; u = inconclusive; x = no result given; [ ] = remark or other dose.

SMILES	RGS4-Gao reg	RGS7-Gao	Avidin fluor	RGS16-Gao HTS	GSH fluor	RGS8-Gao
N/C(=N\OC(=O)c1ccc(Cl)cc1)c1ccc(Cl)cc1	103	103	8	105	77	103
COc1cc(C(=O)N2CCN(C(=O)CC(C)C)CC2)cc(OC)c1OC	110	131	120*	101	28	97
CCNC(=O)CSc1nnc(CN2CCCCCC2=O)n1-c1ccccn1	103	103	26	109	15	103
CCSC(=O)NC1CCCCC1	102	u	7	98	x	101
Cc1c(C(=O)OC(C)C)[nH]c2c1C(=O)CC(C)(C)C2	102	100	33	99	13	100
Cc1ccc(-c2nc3ccccc3c(=O)n2NC(=O)COc2ccccc2)cc1	95	91	15	97	231*	95
CC(C)(C)c1ccc(C(=O)NNC(=O)c2cccc(Br)c2)cc1	118	146	65*	107	32	108
COc1ccc(CCNC(=O)c2ccc(=O)[nH]n2)cc1OC	104	103	7	106	41	100
O=C(NCCSCc1ccccc1)c1ccc(C2SCC(=O)N2Cc2ccccc2)cc1 (configuration not stated)	112	107	17	115	10	105
O=C1CCCCCN1Cc1nnc(SCc2nc3ccccc3s2)n1-c1ccccn1	103	106	8	108	257*	101
Cc1cc(C)cc(OCC(=O)NNC(=O)CCC(=O)NCc2ccccc2)c1	98	99	3	94	152*	98
COc1ccc(-c2nnn(Cc3nn[nH]n3)n2)cc1OC	96	97	8	97	280*	97
CCc1nnc(NC(=O)CCN2C(=O)CCC2=O)s1	94	93	6	92	264*	97
Fc1cccc(COc2ccccc2C(=S)N2CCCC2)c1	101	100	12	103	14	99
CNC(=O)c1c(NC(=O)c2cccc(N3C(=O)CCC3=O)c2)sc2c1CCCC2	103	u	5	101	x	100
Cn1c(=O)n(C)c2cc(/C=C3/SC(=O)N(CC(=O)N4CCOCC4)C3=O)ccc21	95	96	3	83	15	93
O=c1[nH]c2ccc(NC(=S)Nc3ccc(F)cc3)cc2[nH]1	107	u	7	102	x	106
CS(=O)(=O)c1ccc(C(=O)OCc2nnc(-c3ccc(Cl)cc3)o2)cc1[N+](=O)[O-]	97	100	10	97	13	98
CCOc1ccc(C(C)=O)cc1NC(=O)/C=C\C(=O)O	100	96	3	101	10	102
CCOC(=O)C1(Cc2cccc(OC)c2)CCN(Cc2cccc(OC)c2O)CC1	102	101	12	102	18	101
COc1ccccc1CNC(=O)C1CC(c2ccccc2[N+](=O)[O-])=NO1 (configuration not stated)	99	107	49*	102	11	99
Cc1cccc(C)c1NC(=O)CSc1nc(-c2ccco2)cc(C(F)(F)F)n1	96	118	67*	102	12	95
COc1ccc(NC(=O)c2ccc(COc3ccccc3Br)o2)cc1OC	96	94	33	100	14	99
CC1Cc2ccccc2N1C(=O)CCS(=O)(=O)c1cccs1 (configuration not stated)	222*[activator]	322*[activator]	125*	634	150*	148*[activator]
CCOCCCNC(C(=O)Nc1ccc(OC)c(Cl)c1)c1ccccc1 (configuration not stated)	109	u	10	109	11	108
SMILES	RGS4-Gao reg	RGS7-Gao	Avidin fluor	RGS16-Gao HTS	GSH fluor	RGS8-Gao
Cc1cccc(OCC(=O)N(C)CCc2ccccn2)c1	101	105	47*	101	22	101
Cc1nn(C(C)C(=O)N2CCN(c3ccccn3)CC2)c(=O)c2cc3occc3n12 (configuration not stated)	107	110	47*	125	18	106
OC(CN1CCCCC1)Cn1c(C(F)(F)F)nc2ccccc21 (configuration not stated)	98	99	40	100	17	103
COc1cccc(/C=N/NC(=O)c2ccc(=O)n(C)c2)c1OC	102	105	12	101	11	103
CC(C)Cn1c(N)c(C(=O)CSc2ncnc3sc4c(c23)CCCC4)c(=O)n(C)c1=O	101	98	3	91	101*	98
Cc1ccc(/C=C2/SC(=O)NC2=S)o1	101	100	9	93	11	91
Cn1nc(-c2ccccc2)c(C(O)c2ccc(Cl)cc2)c1Cl (configuration not stated)	100	108	56*	103	13	99
CCOC(=O)Cc1csc(NC(=O)NC2(C(F)(F)F)Oc3ccc(Cl)cc3O2)n1 (configuration not stated)	95	94	6	93	251*	97
CCCOC(=O)c1ccc(NC(=O)COC)cc1	103	104	10	106	12	103
Cc1ccc2sc(N(CCCN(C)C)C(=O)c3ccc(Br)s3)nc2c1C	113	u	8	104	10	107
CN1C(=O)/C(=N\OC(=O)c2ccccc2Cl)c2ccccc21	104	107	7	100	11	101
C=CCN=C1S/C(=C\c2ccc(Cl)cc2)C(=O)N1CC=C	122	u	49*	114	x	98
Cc1nc(-c2nnc(SCC(=O)Nc3ccc(Cl)cc3)n2C)cs1	104	u	7	101	x	102
Cc1cc(NC(=O)CN2C(=O)NC3(CCCCCC3)C2=O)no1	105	u	8	100	x	101
COc1ccc(/C=C/C(=O)c2ccccc2O)cc1	159*[activator]	148	69*	107	17	103
CCC(C(=O)N1CCN(c2ccccn2)CC1)n1nc(C)n2c(cc3occc32)c1=O (configuration not stated)	102	100	39	101	27	100
Cc1ccc(-c2nnc(SCC(=O)N3CCCC3)o2)cc1	99	106	17	99	259*	98
CC(C)(C)Nc1cccccc1=O	105	122	66*	103	38	101
COc1cc(-c2c(C#N)c(=O)[nH]c3c2c(C)nn3-c2ccccc2)ccc1O	103	109	48*	101	17	102
O=C(N/N=C/c1ccc([N+](=O)[O-])cc1)c1ccc(COc2ccccc2-c2ccccc2)cc1	102	102	8	103	15	100
COc1cc(-c2nnc(Sc3ccc(C(F)(F)F)cc3[N+](=O)[O-])o2)cc(OC)c1OC	106	106	72*	103	19	103
Cc1nc2ccccc2c(=O)n1NC(=O)c1ccccc1[N+](=O)[O-]	102	114	49*	106	22	104
Cc1ccc2[nH]c(-c3ccccc3)cc(=O)c2c1	98	103	33	94	12	96
CCCCCOC(=O)CSc1n[nH]c(=O)[nH]c1=O	100	99	9	103	273*	102
